# Source: PubChem BioAssay
# Sampled rows, rich in hits. Any-hit rate of the full collection: about 2%.
# MBNL1-CUG inh – MBNL1-poly(CUG) RNA binding inhibition | Q9NR56 | TR-FRET MBNL1-His/biotin-(CUG)12 binding, 665/545 ratio | Potency, µM (highest dose often 57.5 µM), for the others: top-dose activity change, negative = inhibition, most hits filed as inhibitors | actives 0.036% (n = 280,000); active means well fitted inhibition curve with a large enough effect in the signal ratio, with a control signal flat, not every such curve was filed as active; inconclusive means small, poorly fitted or top-dose-only effect, or effect the other way, or a change in a side signal; inactive means no such curve, though single readings can be large or run the other way; the % refers to the signal ratio; further: on the % scale 0 is the no-effect control and ±100 the full control effect
# Target sequence (Q9NR56 whole entry, looked up): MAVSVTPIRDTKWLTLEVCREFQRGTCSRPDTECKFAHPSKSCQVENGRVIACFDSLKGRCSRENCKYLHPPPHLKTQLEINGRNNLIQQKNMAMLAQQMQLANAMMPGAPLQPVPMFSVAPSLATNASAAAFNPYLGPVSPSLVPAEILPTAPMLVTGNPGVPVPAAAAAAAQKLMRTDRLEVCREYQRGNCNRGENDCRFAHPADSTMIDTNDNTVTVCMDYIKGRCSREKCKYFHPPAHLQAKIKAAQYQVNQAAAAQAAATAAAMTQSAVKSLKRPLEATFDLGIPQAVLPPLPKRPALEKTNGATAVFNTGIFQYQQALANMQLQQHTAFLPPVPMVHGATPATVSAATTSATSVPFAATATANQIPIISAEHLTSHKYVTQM
#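 Compounds (final 92 nM to 58 uM) are added to His-tagged MBNL1 and biotin-(CUG)12, then terbium anti-His antibody and streptavidin-XL665 (5 nM final). After 60 min at room temperature, the 665/545 nm ratio is read.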
# FUS suppressor – FUS proteinopathy suppression in yeast | S. cerevisiae FUS-expressing, growth rescue, OD600, 24 h | Potency, µM (top dose mostly 76.6 µM), actives largely listed as activators | actives 0.24% (n = 390,000) | AID 1347120;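 further: plate controls were DMSO vehicle for no effect and reference control for full effect; nearly all actives have a fitted effect of over 55% in size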
#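 Cultures pregrown in 2.5% raffinose medium are shifted to minimal medium containing 2% galactose to express toxic FUS. Compounds are tested at several concentrations. After 24hr at 30C, growth is quantified at 600 nm absorbance.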
# Glioma ERSR ind – ER stress response induction in glioma | actives 0.02% (n = 420,000) | Potency, µM, for inactives: at the highest dose activation, most hits filed as activators | U87-MG GRP78 promoter luciferase reporter, 16 h; further: series mostly up to about 76 µM; % of control where 0% means no effect; nearly all actives have a fitted effect of over 35% in size
#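 Stably transfected U87-MG human glioma cells carrying a GRP78-based luminescent sensor were seeded at 1000 cells/well, pin-dosed with compounds and incubated 16 h. Luciferase reagent was then added, and end-point luminescence was read after 10 min at room temperature.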
# Abeta yeast res – A-beta toxicity reversal in yeast. actives 0.063% (n = 410,000). yeast expressing A-beta42, growth rescue, OD600, 48 h; response scale: 0% DMSO, 100% iron-clioquinol control. Potency, µM (highest dose often 46.1 µM), most hits filed as activators; further: nearly all actives have a fitted effect of over 55% in size
#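 Yeast A-beta toxicity model in growth medium with pinned compounds, 48 h at 30 C; growth read as absorbance at 600 nm. Normalized to FeCl3/clioquinol equimolar mix (positive) and DMSO (negative).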
# TDP43 rescue – TDP-43 toxicity inhibition in yeast; TDP-43 expressing yeast growth rescue, BacTiter-Glo, 24 h; Potency, µM (highest dose often 46.1 µM), for the others: at the top dose growth rescue (activation), most hits filed as activators; actives 1.8% (n = 410,000); further: % of control where 0% means no effect; nearly all actives have a fitted effect of over 50% in size
#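 Cell-based yeast growth screen: TDP-43 expression induced in galactose, inoculum OD600=0.02 after raffinose pregrowth to mid-log. Read-out BacTiter-Glo luminescence at 24 hr, 30 deg C; inhibition of toxicity seen as signal increase.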
# aSyn rescue – alpha-synuclein toxicity inhibition in yeast; Yeast expressing alpha-synuclein, growth rescue, BacTiter-Glo, 24 h; Potency, µM (highest dose often 46.1 µM), without a hit: at the highest dose growth rescue (activation), hits mostly activators; actives 0.14% (n = 370,000); AID 652106; further: % of control where 0% means no effect; nearly all actives have a fitted effect of over 65% in size
#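 Rescue of yeast growth: cells expressing toxic alpha-synuclein, induced in galactose at OD600 0.02, incubated with compound 24 h at 30 C. ATP luminescence quantified growth; inhibitors of toxicity appear as activators.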
# Active calls of the source: *; i = inactive; ? = inconclusive; nt = no result shown; [ ] = dose if it differs, or a comment. Unless noted, the call rests on the fitted dose curve; in most records, active means well fitted curve in the direction sought with a large enough effect; inconclusive means small, poorly fitted or top-dose-only effect, or another doubt; inactive means no such curve, though single readings can be large; an effect the other way counts as inactive or inconclusive. Potency means the concentration at half of the fitted maximal effect.
SMILES,MBNL1-CUG inh,FUS suppressor,Glioma ERSR ind,Abeta yeast res,TDP43 rescue,aSyn rescue
CCCCCCCCN1C(=O)[C@@H](CC(=O)NCCC(C)C)C[C@@]2(C(=O)OC)C1=C[C@H](COCc1ccccc1)O[C@@H]2C,nt,i,nt,nt,nt,nt
O=C(Nc1ccon1)Nc1cccc(Cl)c1Cl,-3%,i,5%,i,13µM*,1%
CC(=O)CSc1nc(-c2ccccc2)c(-c2ccccc2)o1,4%,i,-2%,i,16µM*,8%
COc1ccc(C(=O)NCc2nc(-c3ccccc3NC(=O)c3cc(C)oc3C)oc2C)cc1F,nt,nt,-2%,nt,nt,nt
COc1ccc(C(=O)Nc2ccc(S(=O)(=O)Nc3nccnc3OC)cc2)cc1,3%,i,-8%,i,0.32µM*,-12%
CC1CCN(C(=O)CCNS(=O)(=O)c2ccc(Br)cc2)CC1,nt,i,-4%,i,-11%,3.5µM*
COc1ccc(CCNC(=O)c2cnn(-c3nccc(-c4ccco4)n3)c2C)cc1,nt,nt,4%,nt,nt,nt
O=C(NC1CCCCN(Cc2cccc(Cl)c2)C1=O)c1ccc2ccccc2c1 (configuration not stated),nt,i,nt,nt,nt,nt
O=C(C[n+]1cccc(Br)c1)c1ccc(-c2ccccc2)cc1,17%,i,0%,i,1.6µM*,-5%
CCN=c1scc(C)n1/N=C/c1ccc(O)c(O)c1O,?,nt,-1%,i,-12%,-7%
O=C1C2C3C=CC(C3)C2C(=O)N1CNc1ccccc1 (configuration not stated),-1%,nt,-4%,i,?,-9%
O=C(Nc1nnc(-c2ccc3c(c2)CCCC3)o1)C1COc2ccccc2O1 (configuration not stated),17%,i,2%,?,18µM*,6.3µM*
O=S1(=O)C=C(Sc2nnc(-c3ccccc3)o2)c2ccccc21,?,i,-15%,i,8.9µM*,-13%
CC(NC(=O)c1nn(C)c2c1CSc1ccccc1-2)c1ccccc1 (configuration not stated),nt,?,0%,i,18µM*,nt
COc1cc(C=O)ccc1OCCOCCOc1ccc(Cl)cc1Cl,nt,nt,-3%,i,?,6%
C=CCSc1nnc(CCCCCN2C(=O)c3cccc4cccc(c34)C2=O)o1,?,i,-2%,i,22µM*,-9%
CNC(=O)COC(=O)/C=C/c1nc2ccccc2s1,-4%,i,-2%,i,16µM*,7%
O=C(NC(=S)NNC(=O)c1cnccn1)c1ccc(Cl)cc1,1%,i,3%,i,3.2µM*,5µM*
S=C1NC(c2ccccc2)=CC(c2ccccc2)N1 (configuration not stated),-1%,?,1%,13µM*,-25%,17%
COC(=O)[C@]12C[C@H](CC(=O)N3CCOCC3)C(=O)N(Cc3ccc(Cl)cc3Cl)C1=C[C@H](C(C)(C)C)O[C@@H]2C,nt,16µM*,nt,nt,nt,nt
CCOC(=O)Nc1ccc(Oc2ccccc2)cc1,-4%,i,14%,i,11µM*,-1%
S=C(Nc1ccc(Br)cc1)OCCN1CCCC12CCC(c1ccccc1)CC2 (configuration not stated),nt,i,nt,nt,nt,nt
COc1ccc(CNC(=O)c2sc(=O)n(Cc3ccccc3OC)c2C)cc1,nt,i,0%,i,25µM*,9%
CCc1c(-c2ccccc2F)ncn1Cc1cccc(-c2ccccc2)c1,nt,?,nt,i,20µM*,-23%
CC(C)(C)OC(=O)N1CCC(N[C@@H](Cc2c[nH]c3ccccc23)C(=O)NCC(c2ccccc2)c2ccccc2)(C(=O)NC2CCCCC2)CC1,nt,10µM*,nt,nt,nt,nt
SMILES,MBNL1-CUG inh,FUS suppressor,Glioma ERSR ind,Abeta yeast res,TDP43 rescue,aSyn rescue
O=C(COc1ccc(Cl)cc1)Nc1ccc2[nH]ncc2c1,3%,i,2%,i,2.8µM*,-4%
C/C(=N\NC(=O)c1ccccc1Cl)c1ccccn1,-1%,i,-4%,i,18%,-2%
COc1cc(-c2ccc(C(F)(F)F)cn2)cc2c1OCCN(S(=O)(=O)C[C@]13CC[C@H](CC1=O)C3(C)C)C2,nt,nt,-2%,nt,nt,nt
Fc1ccc(N2CCN(Cc3ccc4c(c3)CN(Cc3cccn3-c3cccnc3)CCO4)CC2)cc1,nt,nt,-1%,nt,nt,nt
CCc1nc2ccccc2c(C(=O)OCC(=O)N(C)Cc2ccccc2)c1C,nt,i,1%,i,35µM*,3%
C=CCn1c(C)cc(C(=O)COc2ncnc3sccc23)c1C,-6%,?,-8%,i,-37%,5%
Cc1nn(C)c(C(=O)Nc2ccc(S(=O)(=O)NC34CC5CC(CC(C5)C3)C4)cc2)c1Br,0%,i,-7%,?,4%,22µM*
CC(C)(C)NC(=S)NC(=O)C12CCC3CC(CC(C3)C1)C2,2%,i,-3%,6.3µM*,0%,-7%
CC(C)OC(=O)C1=CNCC(C)(C)c2c1[nH]c1cc(F)ccc21,nt,i,nt,nt,nt,nt
CCOc1cc(-c2cc(-c3ccccc3)nc(N)c2C#N)ccc1O,20%,i,-1%,i,-11%,0%
COC(=O)[C@@H]1CCCN1Cc1ccc2c(c1)CN(Cc1cc(OC)c3c(c1)OCO3)CCO2,nt,nt,-5%,nt,nt,nt
Cc1cccc(-c2nc(CCNC(=O)c3ccc(Br)o3)cs2)c1,nt,i,-4%,i,16µM*,nt
COc1ccc2c(-c3ccccc3)cc(SCC(=O)NC(N)=O)nc2c1,30%,i,2%,i,3%,-1%
Cc1ccc(O)c(-c2cc(-c3ccccc3[N+](=O)[O-])[nH]n2)c1,nt,nt,-1%,i,?,22µM*
